Test results published in PubChem BioAssay (NCATS).
Inconclusive results are not listed. Calls of active or inactive are those of the source. Unless noted, calls come from the whole dose curve; as a rule, active = well fitted curve in the direction sought with a large enough effect; inconclusive = small, poorly fitted or top-dose-only effect, or another doubt; inactive = no such curve, though single readings can be large; an effect the other way counts as inactive or inconclusive.

Tests used:
[1] = Cell Viability - BJ (AID 421; calls by dose curve;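 note: potency is the fitted concentration of half-maximal effect; cells exposed to compound for 40 hours at 37 °C before readout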); conditions: BJ fibroblast viability, qHTS
Procedure, shortened: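 Cytotoxicity in human BJ foreskin fibroblasts is scored as loss of cellular ATP after a 40-hour exposure, measured by luciferase luminescence. Controls are DMSO and 100 uM tamoxifen.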

[2] = Cell Viability - Jurkat (AID 426;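 active = dose-dependent loss of cell ATP signal giving a full or clear fitted curve, ranked by lower potency value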; note: potency is the fitted concentration of half-maximal effect); conditions: qHTS
Procedure, shortened: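 Seed 5000 Jurkat E6-1 cells/well; add compound; incubate 40 hr at 37 °C; add CellTiter-Glo; wait 20 min at room temperature; read luminescence. Fit concentration-response with Hill equation for AC50.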

[3] = Cell Viability - Hek293 (AID 427;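 active = compounds whose dose-response curve shows a full or clear partial loss of cell viability, called from curve shape rather than a numeric limit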;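 note: potency is the fitted concentration of half-maximal effect; cells exposed to compound for 40 hours at 37 °C before reading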); conditions: qHTS
Procedure, shortened: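 qHTS, human embryonic kidney (adenovirus-transformed) cells; 40 hr cpd, 37 °C; CellTiter-Glo ATP luminescence. Norm: DMSO = 0, 100 uM tamoxifen = 100% inhibition. Hill-fit AC50.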

[4] = Cell Viability - HepG2 (AID 433; calls by dose curve;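 note: potency is the fitted concentration of half-maximal effect; potency for ATP loss meaning cytotoxicity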); conditions: qHTS
Procedure, shortened: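 HepG2 cells, 1500 per well, treated 40 hr at 37 °C in complete medium; viability from intracellular ATP by CellTiter-Glo luminescence. Normalized to DMSO and 100 uM tamoxifen; AC50 from Hill fit of qHTS concentration-response.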

[5] = Cell Viability - MRC5 (AID 434; calls by dose curve;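 note: potency is the fitted concentration of half-maximal effect; potency reflects cytotoxicity seen as loss of intracellular ATP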); conditions: MRC5 lung fibroblast viability, qHTS
Procedure, shortened: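 MRC5 normal human lung fibroblasts, 1500 cells/well, exposed to compound for 40 hr at 37 C. Cellular ATP was read by CellTiter-Glo luminescence; data normalized to DMSO and 100 uM tamoxifen, with AC50 from Hill fits.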

[6] = Cell Viability - SK-N-SH (AID 435; calls by dose curve;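 note: potency is the fitted concentration of half-maximal effect; compound exposure lasted 40 h at 37 °C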); conditions: SK-N-SH neuroblastoma cell viability qHTS
Procedure, shortened: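 SK-N-SH neuroblastoma cells (1500/well) treated 40 h at 37 °C in complete medium; viability read as cellular ATP by CellTiter-Glo luminescence. Normalized to DMSO and 100 uM tamoxifen; AC50 from Hill fits of qHTS concentration-response.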

[7] = target: Mitogen-activated protein kinase 10 (Mus musculus) (UniProt Q61831); assay: JNK3 AlphaScreen Assay (AID 530; active = well fitted curve in either direction with a large enough effect, not every such curve was filed as active;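 note: kinase came from lysate of stimulated human HepG2 cells; signal reports phosphorylation of biotinylated GST-cJun 1-79 at Ser73 with 10 µM ATP; % is set by controls: 0 for no effect and ±100 for the full control effect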); conditions: JNK3 lysate, c-Jun phosphorylation; series mostly up to 57.1 µM
Procedure, shortened: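 qHTS format: compounds tested as titrations against IL-1beta/TNF-alpha-activated HepG2 lysate JNK3 with biotin-GST-cJun substrate and 10 uM ATP at room temperature. Loss of anti-phospho-cJun AlphaScreen signal indicates inhibition.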

[8] = Cell Viability - N2a (AID 540); conditions: N2a mouse neuroblastoma cell viability; activity change, negative = cytotoxicity: at 92.2 µM (top of the series);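 note: plate controls were DMSO alone for no effect and tamoxifen control for full effect; nearly all actives have a fitted effect of over 45% in size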
Procedure, shortened: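 First, 1500 N2a cells per well incubate 5 hr at 37 °C; next, compounds are added and incubated 40 hr at 37 °C; finally CellTiter-Glo is added and luminescence read after 20 min, with AC50 derived by Hill modeling.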

[9] = Cell Viability - NIH 3T3 (AID 541); conditions: NIH 3T3 cell viability, qHTS; activity change, negative = cytotoxicity: at 92.2 µM (top of the series);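 note: plate controls were DMSO alone for no effect and tamoxifen positive control for full effect; nearly all actives have a fitted effect of over 25% in size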
Procedure, shortened: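 AC50 values reflect concentration-dependent loss of intracellular ATP in NIH 3T3 cells after 40 hr treatment in complete culture medium, quantified by luciferase-based luminescence.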

[10] = Cell Viability - HUV-EC-C (AID 542); conditions: HUV-EC-C endothelial cell viability, qHTS; series mostly up to 92.2 µM; note: % is set by controls: 0 for no effect and ±100 for the full control effect; nearly all actives have a fitted effect of over 35% in size
Procedure, shortened: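 Decrease in cellular ATP, quantified by luciferase luminescence, reflects toxicity in normal human vascular endothelial HUV-EC-C cells given compound for 40 hr in complete culture medium. Values are AC50s from concentration-response curves.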

[11] = Cell Viability - H-4-II-E (AID 543); conditions: H-4-II-E rat hepatoma viability; series mostly up to 92.2 µM; note: % is set by controls: 0 for no effect and ±100 for the full control effect; nearly all actives have a fitted effect of over 35% in size
Procedure, shortened: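 Here, cytotoxicity is measured in the rat hepatoma line H-4-II-E as loss of intracellular ATP after 40 hr compound treatment, detected by luciferase luminescence.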

[12] = Cell Viability - SH-SY5Y (AID 544); conditions: SH-SY5Y neuroblastoma cell viability; viability change, negative = cytotoxic: at 92.2 µM (top of the series); note: nearly all actives have a fitted effect of over 55% in size
Procedure, shortened: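 Cytotoxicity is scored as a concentration-dependent fall in intracellular ATP in human SH-SY5Y cells treated 40 hr in complete culture medium. Potency is expressed as AC50 from a Hill equation fit.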

[13] = Cell Viability - Mesenchymal (AID 546); conditions: mesenchymal cells viability, qHTS; series mostly up to 91.7 µM;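 note: cells exposed to compound for 40 hours before reading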
Procedure, shortened: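 Human kidney mesenchymal cells from normal renal glomeruli, 1000 cells/well, rested 5 hr at 37 °C, then treated 40 hr at 37 °C in complete medium. Cellular ATP read by CellTiter-Glo luminescence; AC50 from Hill-equation fits.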

[14] = Cellular Toxicity (caspase-3) HepG2 (AID 654); conditions: HepG2 caspase-3 activation, luminescence; series mostly up to 92.2 µM;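 note: cells exposed to compound for 16 hours before reading; 0% = DMSO alone and 100% = caspase signal from 100 µM tamoxifen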
Procedure, shortened: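 qHTS, HepG2, 1500 cells/well, complete medium; cpd 16 h 37 °C; Caspase-Glo 3/7, 20 min RT; lum. Norm: DMSO vs 100 uM tamoxifen; AC50 Hill fit.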

[15] = Cellular Toxicity (caspase-3) Jurkat (AID 655); conditions: Jurkat caspase-3 activation, luminescence; caspase-3 activation: at 92.2 µM (top of the series), DMSO = 0%, tamoxifen = 100%;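 note: cells exposed to compound for 16 h at 37 °C before reading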
Procedure, shortened: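 Jurkat cells (5000/well) in complete medium exposed 16 h at 37 C; caspase-3/7 activity read by Caspase-Glo luminescence after 20 min at room temperature. Normalized to DMSO and 100 uM tamoxifen; AC50 from Hill fits.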

[16] = Cellular Toxicity (caspase-3) HUV-EC-C (AID 656); conditions: HUV-EC-C cells, caspase-3 activation (apoptosis), vehicle = 0, 100 µM tamoxifen = 100%; series mostly up to 92.2 µM
Procedure, shortened: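 HUV-EC-C cells (1000/well) in complete medium, compound-treated 16 h at 37 °C; caspase-3/7 activity read by Caspase-Glo 3/7 luminescence. Normalized to DMSO (basal) and 100 uM tamoxifen (100%); AC50 from Hill-equation concentration-response fits.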

[17] = Cellular Toxicity (caspase-3) SHSY5Y (AID 657); conditions: SH-SY5Y caspase-3 activation, DMSO zero, 10 µM staurosporine = 100%; series mostly up to 91.7 µM
Procedure, shortened: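 SH-SY5Y human neuroblastoma cells, 1500/well, exposed to compound for 16 hours at 37 °C in complete medium. Caspase-3/7 activity read by Caspase-Glo luminescence after 1 hr at room temperature, normalized to DMSO and 10 uM staurosporine; AC50 from Hill fit.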

[18] = Cellular Toxicity (caspase-3) BJ (AID 658); conditions: BJ fibroblasts, luminescence, normalized: DMSO 0%, staurosporine 100%; series mostly up to 91.7 µM
Procedure, shortened: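 BJ human foreskin fibroblasts, 1000 cells/well, treated 16 hours at 37 °C in complete medium; caspase 3/7 activity by Caspase-Glo luminescence after 1 hr at room temperature. Normalized to DMSO and 10 uM staurosporine; AC50 from Hill fits.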

[19] = Cellular Toxicity (caspase-3) MRC-5 (AID 659); conditions: MRC-5 cells, luminescence, normalized: DMSO 0%, 10 µM staurosporine 100%; series mostly up to 91.7 µM
Procedure, shortened: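 MRC-5 human normal lung fibroblasts, 1500 cells/well, treated 16 h at 37 °C in complete medium. Caspase 3/7 measured by Caspase-Glo luminescence after 1 h at room temperature. Normalized to DMSO and 10 uM staurosporine; AC50 from Hill fit.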

[20] = Cell Viability - Renal Proximal Tubule (AID 545); conditions: renal proximal tubule cells viability, primary cells of rat origin; series mostly up to 91.7 µM; note: nearly all actives have a fitted effect of over 40% in size
Procedure, shortened: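 Rat renal proximal tubule primary cells, 1000/well, exposed to compounds for 40 hr at 37 °C in complete medium; cellular ATP read by CellTiter-Glo luminescence. AC50 from concentration-response fitted with standard Hill equation.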

CNC(=O)c1ccccc1
inactive: Potency [1] > 92 µM | Potency [2] > 92 µM | Potency [3] > 92 µM | Potency [4] > 92 µM | Potency [5] > 92 µM | Potency [6] > 92 µM | outcome [7] | activity change, negative = cytotoxicity [8] -4.58% | Potency [9] | Potency [10] | Potency [11] | Potency [12] | Potency [13] | Potency [14] | caspase-3 activation [15] 0.307% | outcome [16] | outcome [17] | outcome [18] | outcome [19]

CCCCC=O
inactive: Potency [1] > 92 µM | Potency [2] > 92 µM | Potency [3] > 92 µM | Potency [4] > 92 µM | Potency [5] > 92 µM | Potency [6] > 92 µM | outcome [7] | activity change, negative = cytotoxicity [8] 4.71% | Potency [9] | Potency [10] | Potency [11] | Potency [12] | Potency [20] | Potency [14] | caspase-3 activation [15] -1.47% | outcome [16] | outcome [17] | outcome [18] | outcome [19]

Cc1cscn1
inactive: Potency [1] > 92 µM | Potency [2] > 92 µM | Potency [3] > 92 µM | Potency [4] > 92 µM | Potency [5] > 92 µM | Potency [6] > 92 µM | outcome [7] | activity change, negative = cytotoxicity [8] 6.1% | Potency [9] | Potency [10] | Potency [11] | Potency [12] | Potency [13] | Potency [14] | caspase-3 activation [15] 2.2% | outcome [16] | outcome [17] | outcome [18] | outcome [19]

CCC(=O)/C=C/C1C(C)=CCCC1(C)C (stereo unspecified)
inactive: Potency [1] > 92 µM | Potency [2] > 92 µM | Potency [3] > 92 µM | Potency [4] > 92 µM | Potency [5] > 92 µM | Potency [6] > 92 µM | outcome [7] | activity change, negative = cytotoxicity [8] -6.46% | Potency [9] | Potency [10] | Potency [11] | Potency [12] | Potency [13] | Potency [14] | caspase-3 activation [15] 2.94% | outcome [16] | outcome [17] | outcome [18] | outcome [19]

CCCCCCC(=O)O
inactive: Potency [1] > 92 µM | Potency [2] > 92 µM | Potency [3] > 92 µM | Potency [4] > 92 µM | Potency [5] > 92 µM | Potency [6] > 92 µM | outcome [7] | activity change, negative = cytotoxicity [8] -3.74% | Potency [9] | Potency [10] | Potency [11] | Potency [12] | Potency [20] | caspase-3 activation [15] 0.927% | outcome [16] | outcome [17] | outcome [18] | outcome [19]

Cc1ccc(C#N)cc1
inactive: Potency [1] > 92 µM | Potency [2] > 92 µM | Potency [3] > 92 µM | Potency [4] > 92 µM | Potency [5] > 92 µM | Potency [6] > 92 µM | outcome [7] | activity change, negative = cytotoxicity [8] 6% | Potency [9] | Potency [10] | Potency [11] | Potency [12] | Potency [13] | Potency [14] | caspase-3 activation [15] 0.554% | outcome [16] | outcome [17] | outcome [18] | outcome [19]

CC(C)CO
inactive: Potency [1] > 92 µM | Potency [2] > 92 µM | Potency [3] > 92 µM | Potency [4] > 92 µM | Potency [5] > 92 µM | Potency [6] > 92 µM | outcome [7] | activity change, negative = cytotoxicity [8] 3.29% | Potency [9] | Potency [10] | Potency [11] | Potency [12] | Potency [20] | Potency [14] | caspase-3 activation [15] -0.38% | outcome [16] | outcome [17] | outcome [18] | outcome [19]

CCOC(=O)OCC
inactive: Potency [1] > 92 µM | Potency [2] > 92 µM | Potency [3] > 92 µM | Potency [4] > 92 µM | Potency [5] > 92 µM | Potency [6] > 92 µM | outcome [7] | activity change, negative = cytotoxicity [8] -11.2% | Potency [9] | Potency [10] | Potency [11] | Potency [20] | Potency [13] | Potency [14] | caspase-3 activation [15] 0.854% | outcome [16] | outcome [17] | outcome [18] | outcome [19]

CCCCCCC=O
inactive: Potency [1] > 92 µM | Potency [2] > 92 µM | Potency [3] > 92 µM | Potency [4] > 92 µM | Potency [5] > 92 µM | Potency [6] > 92 µM | outcome [7] | activity change, negative = cytotoxicity [8] -2.45% | Potency [9] | Potency [10] | Potency [11] | Potency [12] | Potency [13] | Potency [14] | caspase-3 activation [15] 0.767% | outcome [16] | outcome [17] | outcome [18] | outcome [19]

CC/C=C1/OC(=O)c2ccccc21
inactive: Potency [1] > 92 µM | Potency [2] > 92 µM | Potency [3] > 92 µM | Potency [4] > 92 µM | Potency [5] > 92 µM | Potency [6] > 92 µM | outcome [7] | activity change, negative = cytotoxicity [8] 3.1% | Potency [9] | Potency [10] | Potency [11] | Potency [12] | Potency [13] | Potency [14] | caspase-3 activation [15] -0.618% | outcome [16] | outcome [17]

CCCCOCCOCCSC#N
inactive: Potency [1] > 92 µM | Potency [2] > 92 µM | Potency [3] > 92 µM | Potency [4] > 92 µM | Potency [5] > 92 µM | Potency [6] > 92 µM | outcome [7] | activity change, negative = cytotoxicity [8] 0.328% | Potency [9] | Potency [10] | Potency [11] | Potency [12] | Potency [13] | Potency [14] | caspase-3 activation [15] 1.11% | outcome [16] | outcome [17] | outcome [18] | outcome [19]
